Source: paper PMC7826789 (International Journal of Molecular Sciences, 2021)

test system: CDK2; details: Compound Concentration (nM):1000
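Also: KINOMEscan scanMAX binding as percent activity remaining versus control; lower means stronger binding.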

Going from `O=C(Nc1n[nH]c2nc(-c3ccc(O)cc3)c(Br)cc12)C1CC1` [SB-725317] to `CC1=C(C(=O)Nc2ccc3[nH]ncc3c2)C(c2ccc(Cl)c(Cl)c2)CC(=O)N1` (stereo not drawn) [GSK299115A], the “Percent Control” value rises from 51% to 100%.

First: COc1cccc(-c2c[nH]c3c(N/N=C/c4ccncc4)ncnc23)c1 [GW814408X]
Second: COc1cccc(-n2ncc3c(N/N=C/c4ccncc4)ncnc32)c1 [GW784752X]
The “Percent Control” value of the first is lower: 62% for the first, 72% for the second.

Compared with `Cl.O=C(O[C@H]1CN[C@H](C#Cc2cc3ncnc(Nc4ccc5c(cnn5Cc5ccccc5)c4)c3s2)C1)N1CCOCC1` [GSK200398A], `COc1cc2ncnc(Nc3ccc4c(cnn4Cc4ccccc4)c3)c2cc1OC.Cl` [GW282449A] is higher in “Percent Control” value: 97% for the first, 100% for the second.

`CCS(=O)(=O)c1ccc(OC)c(Nc2ncc(-c3cccc(OC)c3)o2)c1` [GW580509X] and `CCS(=O)(=O)c1ccc(OC)c(Nc2ncc(-c3cccc(F)c3)o2)c1` [GW621970X] are the same in “Percent Control” value: 100% for the first, 100% for the second.

Compared with `COc1ccc2cc(-c3c(-c4ccncc4)nc(-c4ccc(S(C)(=O)=O)cc4C)n3C)ccc2c1` [SB-633825], `CCc1ccc(Oc2nccc(-c3c(-c4ccc(F)cc4)ncn3C3CCNCC3)n2)cc1` [SB-242719] is higher in “Percent Control” value: 79% for the first, 100% for the second.

`COc1ccc(COc2ccc(Cc3cnc(N)nc3N)cc2OC)cc1` [GW632580X] and `Cl.c1ccc(Cc2nc3ccc(Nc4ncnc5ccccc45)cc3[nH]2)cc1` [GR269666A] are the same in “Percent Control” value: 100% for the first, 100% for the second.

Compared with `C[C@@H](Oc1cc(-n2cnc3ccc(OC4CCN(C)CC4)cc32)sc1C(N)=O)c1ccccc1Cl` [GSK579289A], `Cl.O=S1CCN(Cc2ccc(-c3ccc4ncnc(Nc5ccc(OCc6ccccc6)c(F)c5)c4c3)o2)CC1` [GW576924A] is higher in “Percent Control” value: 74% for the first, 100% for the second.

Compared with `COc1cc(N2CCN(C(C)C)CC2)ccc1Nc1nc(Nc2ccc(F)cc2C(=O)NC[C@@H](O)CO)c2cc[nH]c2n1` [GSK1392956A], `COc1cc(C)c(N(C)C(=O)CN(C)C)cc1Nc1nc(Nc2cccc(F)c2C(N)=O)c2cc[nH]c2n1` [GSK2219385] is higher in “Percent Control” value: 86% for the first, 100% for the second.

Compared with `Cl.O=C(Nc1ccc(Oc2ccc3[nH]c(NC(=O)c4ccccc4)nc3c2)cc1)Nc1cc(C(F)(F)F)ccc1F` [GW709042A], `COC(=O)Nc1nc2ccc(Oc3ccc(NC(=O)Nc4cc(C(F)(F)F)ccc4F)cc3)cc2s1.Cl` [GW693917A] is lower in “Percent Control” value: 100% for the first, 65% for the second.

Going from `CC1=C(C(=O)Nc2ccc3[nH]ncc3c2)C(c2ccc3ccccc3c2)CC(=O)N1` (stereo not drawn) [GSK270822A] to `C/C(Nc1ccc(S(N)(=O)=O)cc1)=C1/C(=O)Nc2ccccc21` [GW335962X], the “Percent Control” value falls from 100% to 87%.

Going from `Nc1ncnc2occ(-c3ccc(NC(=O)Nc4cc(C(F)(F)F)ccc4F)cc3)c12` [GW770249X] to `COc1ccc2c(-c3ccnc(Nc4cccc(OC(F)(F)F)c4)n3)cnn2n1` [GW810372X], the “Percent Control” value rises from 38% to 100%.

Compared with `O=C1Nc2ccc(C(=O)c3ccco3)cc2C1=Cc1cc(Cl)c(O)c(Cl)c1` [GW406108X], `CC(C)COC(=O)c1ccc2c(c1)/C(=C/Nc1ccc(S(N)(=O)=O)cc1)C(=O)N2` [GW416981X] is lower in “Percent Control” value: 100% for the first, 15% for the second.

Going from `COc1ccc2[nH]c3c4[nH]c5ccc(OC)cc5c4c4c(c3c2c1)C(=O)NC4=O` [GW296115X] to `NS(=O)(=O)c1ccc(N/N=C2\C(=O)Nc3ccc(Cl)cc32)cc1` [GW280670X], the “Percent Control” value falls from 93% to 83%.

Going from `CN(C)CCNC(=O)Nc1ccc(N(C)c2ccnc(Nc3ccc(CS(C)(=O)=O)cc3)n2)cc1.Cl` [GW830900A] to `NS(=O)(=O)c1ccc(Nc2ncc(-c3ccccc3)o2)cc1` [GW572399X], the “Percent Control” value rises from 98% to 100%.

First: COc1cc(/C=N/Nc2ncnc3[nH]ncc23)ccc1O [GW578748X]
Second: COc1cc(C=NNc2ncnc3c2cnn3-c2ccccc2)ccc1O [GW513184X]
The “Percent Control” value of the first is higher: 100% for the first, 66% for the second.

Going from `NS(=O)(=O)c1ccc(N/N=C2\C(=O)Nc3ccc(-c4cnco4)cc32)cc1` [GW276655] to `CN(C)c1cc2c(Nc3ccc4c(cnn4Cc4ccccc4)c3)ncnc2cn1` [GW282974X], the “Percent Control” value rises from 32% to 79%.

For `CCn1c(-c2nonc2N)nc2c(C#CC(C)(C)O)nc(OCCNC)cc21.Cl` [GSK949675], the “Percent Control” value was 100%.
